Each structure is given as a SMILES string. The campaign covered roughly 290,000 compounds. About 27,000 (9.3%) were called active. No stated cut-off is given here; in the data, active means inhibition mostly above about 28% (no sharp cut-off); inactive means mostly below about 43%. Many of the other results were omitted from the sample, so actives are more common in it than they were.

Our source for the inhibition values is PubChem BioAssay AID2315 (National Center for Advancing Translational Sciences (NCATS), 2010).

A short description of this test: A qHTS for Small Molecule Inhibitors of Shiga Toxin. Further: 0% is about no effect. Particulars: Vero cells, Shiga toxin protein synthesis inhibition reporter; at 38.7 µM, stronger effect = higher value. On the technique in general: In qHTS, concentration-response curves come from the screen itself.
The term inhibition denotes the drop in the measured response relative to a control, in per cent. Turning to `Cc1nnc(SCc2cccc(Cl)c2)n(N)c1=O`, the inhibition was -4.93% (inactive).

In the case of `Cc1cc(C)cc(C(=O)NCCN2CCOCC2)c1`, the inhibition was -7.36% (inactive).

As for `Cc1cnc(NC(=O)CSc2c(Cl)cccc2Cl)s1`, the inhibition was 24.3% (inactive).

As for `COc1ccc2cc(-c3[nH]ncc3CNCCn3nc(C)cc3C)ccc2c1`, the inhibition was 67.7% (active).

On to `COc1ccccc1C(=O)NNC(=O)c1ccc(NC(=O)c2ccccc2)cc1`, for which the inhibition was -13.9% (inactive).

Consider `O=C(Nc1c2c(nc3ccccc13)CCCC2)c1ccccc1Br`, for which the inhibition was 13.1% (inactive).

Regarding `Cc1cc(OCC(=O)Nc2c(C)n(C)n(-c3ccccc3)c2=O)ccc1[N+](=O)[O-]`, the inhibition is -12.8% (inactive).

Consider `COC(=O)c1ccccc1NC(=O)CSc1nc2c(c(=O)[nH]1)CCC2`, for which the inhibition is -2.68% (inactive).

For the compound `COc1ccc(COC(=O)c2n[nH]c3ccccc23)cc1F`, the inhibition is 52.9% (active).

Consider `C=CCNC(=S)N/N=C/c1ccc(OCc2ccccc2)cc1`, for which the inhibition was -15.4% (inactive).

Take `Cc1cc(=O)oc2c(C)c(OC(C)C(=O)NC3CCN(Cc4ccccc4)CC3)ccc12` (centres undefined): the inhibition is -5.37% (inactive).

For the compound `Cc1c(C(=O)NCCN(C)C)oc2ccc(S(=O)(=O)N3CCCC3)cc12`, the inhibition is -2.78% (inactive).

For `Cc1ccc(Cn2c(C)nc3c(c2=O)c2nc4ccccc4nc2n3Cc2ccco2)cc1`, the inhibition is 12.7% (inactive).

With `Cc1cc(C)n(C(=O)CCNC(=O)c2ccccc2Cl)n1`, the inhibition is -4.34% (inactive).

Regarding `O=C(Nc1ccc(NC(=O)c2ccco2)c(Cl)c1)c1cccc([N+](=O)[O-])c1`, the inhibition is 15.6% (inactive).

With `CCN1CCN(C(=O)Cn2nc(C)n3c(cc4c(OC)cccc43)c2=O)CC1`, the inhibition is -14.6% (inactive).

For `COc1ccc(-c2nnc(SC(=O)N3c4ccccc4Sc4ccccc43)o2)cc1`, the inhibition was 18.6% (inactive).

For the compound `C/C(=N\Nc1nncc2ccccc12)c1ccc(Cl)c([N+](=O)[O-])c1`, the inhibition was 59.8% (inactive).

Turning to `S=C(NCCC1=CCCCC1)Nc1ccccc1`, the inhibition is 72.2% (active).

As to `COc1ccc2c(c1)N(C)/C(=C1/SC(=S)N(NC(C)=O)C1=O)S2`, the inhibition is 7.78% (inactive).

As for `CCCn1c(=N)n(CC(=O)c2ccc(Cl)c(Cl)c2)c2ccccc21`, the inhibition was -3.46% (inactive).

As to `Cc1ccc(-c2nnc(Nc3ccc(C(=O)N(C)C)cc3)c3ccccc23)cc1S(N)(=O)=O`, the inhibition is 1.45% (inactive).

In the case of `Fc1ccc2nc(Nc3nc4c(s3)CCCC4)sc2c1`, the inhibition was 72.1% (active).

As for `CN(Cc1ccccc1)C(=O)CSc1nc2ccccc2[nH]1`, the inhibition was 70.2% (active).

Turning to `O=C(NCc1cn2ccsc2n1)Nc1ccc(Cl)cc1`, the inhibition was -6.11% (inactive).

For `COc1ccc(Nc2ncnc3sc(-c4ccccc4)cc23)c(OC)c1`, the inhibition was 4.65% (inactive).

Regarding `C=C(C)CNC(=S)Nc1ccc(S(=O)(=O)Nc2cnc3ccccc3n2)cc1`, the inhibition is 6.75% (inactive).

In the case of `Cc1ccc(-c2nc3ccccc3[nH]2)cc1N`, the inhibition was 106% (active).

For the compound `COc1ccc(N2CCN(CCNC(=O)Nc3cc(Cl)ccc3Cl)CC2)cc1`, the inhibition is 4.24% (inactive).

For the compound `COC(=O)c1c(NC(=O)CCCC(=O)O)sc2c1CCCCC2`, the inhibition is -0.986% (inactive).

On to `CC(C)n1c(O)c(N=Nc2ccccn2)c2ccccc21`, for which the inhibition is 11.1% (inactive).

In the case of `Cc1ccc(Cn2c(=N)c(S(=O)(=O)c3ccc(C)cc3)cc3c(=O)n4ccccc4nc32)cc1`, the inhibition is -2.01% (inactive).

For the compound `COCCNC(=O)C1CCN(C(=O)C2CC(=O)N(c3ccc(C)cc3)C2)CC1` (centres undefined), the inhibition is -14.7% (inactive).

On to `O=C(Oc1ccc(-c2nc(-c3ccccn3)no2)cc1)c1ccccc1`, for which the inhibition is 33% (active).

On to `COc1cc(NC(=O)c2ccc(-c3csc(C)n3)cc2)c(OC)cc1Cl`, for which the inhibition is -19.7% (inactive).

For the compound `CN(C(=O)c1cccc(OC2CCN(S(=O)(=O)N(C)C)CC2)c1)C1CCOC1` (centres undefined), the inhibition is 21.6% (inactive).

Consider `CC(=O)c1ccc(N2CCN(C(=O)CCNC(=O)Cn3ccc4ccccc4c3=O)CC2)cc1`, for which the inhibition is 26.7% (inactive).

Regarding `CC(=O)Cn1cnc2c(cnn2-c2ccccc2)c1=O`, the inhibition was 34.2% (active).

In the case of `NS(=O)(=O)c1ccc(NC(=O)COC(=O)c2cc3ccccc3oc2=O)cc1`, the inhibition is 16.5% (inactive).

`CN1CCN(S(=O)(=O)c2cccc(C(=O)O)c2)CC1`: the inhibition was 24% (inactive).

With `O=C(CN(C(=O)CCC(=O)Nc1nccs1)c1ccc(F)cc1)NCc1ccc2c(c1)OCO2`, the inhibition is -6.5% (inactive).

As to `O=C(c1c(F)cccc1F)N1CCN(c2ncc(Br)cn2)CC1`, the inhibition is -6.62% (inactive).

Consider `COc1cc(/C=N/N2CCN(c3ccccc3)CC2)ccc1OC(C)=O`, for which the inhibition was 23.8% (inactive).

Turning to `O=C(C[n+]1ccccc1)N/N=C/c1ccc(O)cc1`, the inhibition is 30.3% (inactive).

Turning to `COc1ccc(OCCC(=O)c2ccc(OC)cc2)cc1`, the inhibition is -6.88% (inactive).

As for `Cc1csc(NC(=O)CN2CCCCCC2)n1`, the inhibition was -8.35% (inactive).

Turning to `Cc1ccc(NC(=O)Nc2cccc(C(F)(F)F)c2)nc1`, the inhibition was 52.4% (inactive).

Consider `Cc1cccc(-n2ncc(Cl)c(Cl)c2=O)c1`, for which the inhibition is -17.2% (inactive).

`COc1ccc(/C=N/NC(=O)c2ccc3c(c2)OCCO3)c(OC)c1`: the inhibition is 45.8% (inactive).

For `Cc1ccc(-c2nc(COC(=O)c3c(C)noc3C)cs2)cc1`, the inhibition is 104% (active).

Regarding `CCN(C(=O)CSc1nnc(-c2ccncc2)o1)c1ccccc1`, the inhibition is -4.1% (inactive).

On to `Cc1nc2cc(NC(=O)NC3CC3)ccc2n1C`, for which the inhibition is 27.2% (inactive).

With `CCOc1ccc(C(=O)Nc2ccc(S(=O)(=O)NCC3CCCO3)cc2)cc1OCC` (centres undefined), the inhibition was 12.5% (inactive).

With `Cc1ccc(-c2noc(CSc3nnc(-c4ccncc4)n3-c3ccc(F)cc3)n2)cc1`, the inhibition was -6.83% (inactive).

With `O=C(NCCCn1ccnc1)C(=O)c1cn(CC(=O)N2CCCCCC2)c2ccccc12`, the inhibition is -6.62% (inactive).

With `CN(Cc1ccccc1)C(=O)C(=O)c1cn(CC(=O)N2CCCC2)c2ccccc12`, the inhibition was 5.26% (inactive).

For the compound `Cc1ccc(-c2csc(NC(=O)Cn3[nH]c(=O)c4ccccc4c3=O)n2)cc1`, the inhibition was 42.6% (inactive).

Regarding `CCN1CCCC1CNC(=O)c1cc2cc(OC)c(OC)cc2[nH]1` (centres undefined), the inhibition was -5.24% (inactive).

Take `CC(=O)c1ccc(N2CCN(C(=O)c3ccc4nc[nH]c4c3)CC2)cc1`: the inhibition is 29.9% (active).

With `O=C(CNc1cccc(S(=O)(=O)N2CCCCC2)c1)Nc1ccccc1F`, the inhibition is -9.02% (inactive).

With `Nc1nc(SC23CC4CC(CC(C4)C2)C3)ns1`, the inhibition was 1.53% (inactive).

For the compound `CC(C)Cc1cc(C(=O)NCCc2ccccc2)no1`, the inhibition was 87.5% (active).

With `O=C(c1ccncc1)N1CCN(c2ccc3ccccc3n2)CC1`, the inhibition was -6.23% (inactive).

Consider `Cc1onc(-c2ccccc2Cl)c1C(=O)NCCn1ccc2ccccc21`, for which the inhibition is -2.64% (inactive).

In the case of `COC(=O)C1(C)CC1(c1ccccc1)c1ccccc1` (centres undefined), the inhibition is -7.31% (inactive).

With `CCn1cc(C(=O)NCCC(=O)NCCO)c(=O)c2cc3c(cc21)OCO3`, the inhibition was -8.77% (inactive).

As to `COc1ccccc1N1CC(C(=O)Nc2nnc(SCC(=O)NCC3CCCO3)s2)CC1=O` (centres undefined), the inhibition was -8.54% (inactive).

Regarding `Cc1cccc(NC(=O)C2CCCN(C(=O)Nc3ccc(F)cc3)C2)c1C` (centres undefined), the inhibition was 1.84% (inactive).

For the compound `Cc1ccc(NC(=O)c2cc(-c3ccc(C)o3)nc3ccccc23)nc1`, the inhibition is -4.51% (inactive).

As for `COc1ccc(C(=O)NC(C)Cn2nc(C)cc2C)cc1OC1CCN(C(C)=O)CC1` (centres undefined), the inhibition is -5.64% (inactive).

As to `O=C(NCc1ccco1)c1sc2cccc(F)c2c1Cl`, the inhibition was 80.8% (active).

For the compound `Fc1ccc(CSc2nnc(-c3cc4c(s3)-c3ccccc3CC4)o2)cc1`, the inhibition was -15% (inactive).

Turning to `Cc1ccc(S(=O)(=O)N(Cc2ccccc2)c2ccccn2)cc1[N+](=O)[O-]`, the inhibition is 5.85% (inactive).

As for `COc1ccc2nc(NC(=O)NC3CCCCC3)sc2c1`, the inhibition was 96.4% (active).

As to `CCOc1ccccc1NC(=O)CCc1nnc2ccc(NCc3ccco3)nn12`, the inhibition is -9.81% (inactive).

As for `Cc1ccc(OCC(=O)c2cc(C)n(Cc3ccco3)c2C)c([N+](=O)[O-])n1`, the inhibition was 50.3% (active).

With `O=C(Nc1ccc2nc3n(c(=O)c2c1)CCCCC3)c1ccccc1Cl`, the inhibition is 40.7% (inactive).

On to `COc1cc(CO)ccc1OCC(=O)Nc1cccc2ccccc12`, for which the inhibition was -2.74% (inactive).

With `Cc1nn(C)cc1/C=N/NC(=O)c1sc2ccccc2c1Cl`, the inhibition was 25% (inactive).

Regarding `COc1ccnc2c1c(=O)n(Cc1cccc(F)c1)c(=O)n2C`, the inhibition is -2.76% (inactive).

For `CCOc1cc(/C=C2\SC(N3CCCCC3)=NC2=O)ccc1O`, the inhibition was 67.1% (active).

As to `COc1ccc(C2(O)C(=O)Nc3ccccc32)cc1` (centres undefined), the inhibition was -10.8% (inactive).

With `CN(C)C(=O)Oc1ccc2c(c1)O/C(=C\c1ccccc1)C2=O`, the inhibition is 62% (active).

With `COc1ccc(C(=O)NC(=S)NC2CCCCC2)cc1`, the inhibition is 91.2% (active).

For the compound `CCn1ccnc1CN(C)Cc1nc(-c2ccc3c(c2)OCO3)no1`, the inhibition was 50.1% (active).

As to `Cc1cc(=O)oc2c3c(cc(OCC(=O)NCc4ccccn4)c12)OC(C)(C)CC3`, the inhibition was -3.65% (inactive).

Regarding `O=C(c1cc(-c2ccc(O)cc2)on1)N1CCOCC1`, the inhibition is 62% (active).

For `Cc1ccc(S(=O)(=O)Nc2nc(N)n(-c3ccccc3)n2)cc1`, the inhibition was -9.63% (inactive).

For the compound `CC(=O)Nc1ccc(S(=O)(=O)NC2Cc3ccccc3C2)cc1`, the inhibition was -3.63% (inactive).

Turning to `CCOc1cc(NC(=O)Nc2ccccc2)c(OCC)cc1NC(=O)CC`, the inhibition is -9.09% (inactive).

On to `O=C(c1ccc(Cl)c(Cl)c1)N1CCCC1`, for which the inhibition was -12.2% (inactive).

For `COc1ccc(CC(=O)Nc2c(C(N)=O)oc3ccccc23)cc1`, the inhibition was 9.35% (inactive).

For the compound `COc1ccc(CCNC(=O)CCNS(=O)(=O)c2cc(Br)cnc2N)cc1OC`, the inhibition is -6.21% (inactive).

For `Cc1ccc(SCCC(=O)NC(C(C)C)C(C)C)cc1`, the inhibition was -4.72% (inactive).
